In PubChem BioAssay (Tox21) one finds Potency data, which are given here for 40 compounds.

Results filed as inconclusive are left out. A call without a number means that no potency is given here. Activity calls are given as the source filed them. Calls come from the whole dose curve; as a rule, active = well fitted activation curve with a large enough effect; inconclusive = small, poorly fitted or top-dose-only effect; inactive = flat fitted curve, though single readings scatter. Positions of bridges follow the written chain, without caps; N, C: chain ends. Non-standard residues stand in square brackets, D forms with d. Residues, ends and D or L forms follow the SMILES beside them. *: point of attachment. X1 = CC[C@@H](C)[C@@H](N)C1=N[C@H](C(=O)*)CS1; d(aIle) = CC[C@H](C)[C@@H](N)C(=O)O; dOrn = NCCC[C@@H](N)C(=O)O

The assay is described as follows: qHTS assay to identify small molecule phospholipidosis (PLD) inducers (AID 1259344). As to conditions: HepG2 phospholipidosis, LipidTOX Red imaging, 24 h; series mostly up to 38.3 µM. The method, boiled down: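 Image-based: LipidTOX Red pit count/intensity per well and per cell; HepG2, 24 h compound at 37 C, PFA fixation, Hoechst counterstain.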
In the case of `CO[C@H](C(=O)[C@@H](O)[C@@H](C)O)C1Cc2cc3cc(O[C@H]4C[C@@H](O[C@H]5C[C@@H](O)[C@H](O)[C@@H](C)O5)[C@@H](O)[C@@H](C)O4)c(C)c(O)c3c(O)c2C(=O)[C@H]1O[C@H]1C[C@@H](O[C@H]2C[C@@H](O[C@H]3C[C@](C)(O)[C@H](O)[C@@H](C)O3)[C@H](O)[C@@H](C)O2)[C@H](O)[C@@H](C)O1` (stereo not given in full), the Potency entry is “inactive”.
For `CCc1ncnc2cc(OC)c(OC)cc12` the value was “inactive”; for `CC12CCC(C1)C(C)(C)C2=O` (stereo not given), “inactive”; for `CC(=O)OCC1=C(C(=O)O)N2C(=O)[C@@H](NC(=O)Cc3ccccc3)[C@H]2SC1`, “inactive”.
Consider `CN=C(N)NCCC[C@H](N)C(=O)O`, for which the Potency result is “inactive”.
Consider `CN1[C@@H](CC(=O)c2ccccc2)CCC[C@H]1C[C@H](O)c1ccccc1`, for which the Potency result is “inactive”.
As for `O.O.O.O.O.O.O.O=S(=O)([O-])[O-].[Co+2]`, the Potency result was “inactive”.
As for `CC[C@@H](C)[C@@H](N)C1=N[C@H](C(=O)N[C@@H](CC(C)C)C(=O)N[C@@H](CCC(=O)O)C(=O)N[C@@H](C(=O)N[C@@H]2CCCCNC(=O)[C@@H](CC(N)=O)NC(=O)[C@@H](CC(=O)O)NC(=O)[C@@H](Cc3cnc[nH]3)NC(=O)[C@@H](Cc3ccccc3)NC(=O)[C@@H]([C@H](C)CC)NC(=O)[C@@H](CCCN)NC2=O)[C@@H](C)CC)CS1` (X1-LE[d(aIle)][dK][dOrn][dI][dF][dH][dD][dN]; lactam 4-C), the entry is “inactive”.
Regarding `Nc1cc(Cl)c(NC2=NCCN2)c(Cl)c1`, the Potency result is “inactive”.
Regarding `CO/N=C(\C(=O)N[C@@H]1C(=O)N2C(C(=O)O)=C(CSc3cnns3)CS[C@H]12)c1csc(N)n1`, the Potency result is “inactive”.
As for `C=CC(N)CCC(=O)O` (stereo not given), the entry is “inactive”; as for `O=C1c2ccccc2-c2n[nH]c3cccc1c23`, “inactive”.
As for `OCC1(CO)COC(C(Cl)(Cl)Cl)OC1`, the entry is “inactive”; as for `CCC1OC(=O)C[C@@H](O)[C@H](C)[C@@H](O[C@@H]2O[C@H](C)C[C@H](N(C)C)[C@H]2O)[C@@H](CC=O)C[C@@H](C)C(=O)/C=C/[C@]2(C)OC2C1C` (stereo not given in full), “inactive”; as for `CC/C(=C(/CC)c1ccc(OP(=O)(O)O)cc1)c1ccc(OP(=O)(O)O)cc1`, “inactive”.
`CCOC(=O)Cc1ccc(-c2ccccc2)cc1`: the Potency result was “inactive”.
For the compound `Cc1cccc(C)c1NC(=O)C1CCCCN1C` (stereo not given), the Potency result was “inactive”.
As for `C=CCN1C(=O)C(CC(C)C)NC1=S` (stereo not given), the entry is “inactive”; as for `CC(C)[N+]1(C)[C@@H]2CC[C@H]1CC(OC(=O)C(CO)c1ccccc1)C2` (stereo not given in full), “inactive”; as for `CC/C=C\C/C=C\C/C=C\C/C=C\C/C=C\CCCC(=O)O`, “inactive”.
For `CSCCC(N)C(=O)O` (stereo not given) the value was “inactive”; for `CCOc1cc(CC(=O)N[C@@H](CC(C)C)c2ccccc2N2CCCCC2)ccc1C(=O)O`, “inactive”.
`COC(=O)C[C@](O)(CCCC(C)(C)O)C(=O)O[C@@H]1C(OC)=CC23CCCN2CCc2cc4c(cc2[C@H]13)OCO4` (stereo not given in full): the Potency result is “inactive”.
For `CCCCCCCCCCCCCCCC[n+]1ccccc1` the value was “inactive”.
`CC[C@H]1OC(=O)[C@H](C)C(=O)[C@H](C)[C@@H](O[C@@H]2O[C@H](C)C[C@H](N(C)C)[C@H]2O)[C@](C)(OC)C[C@@H](C)C(=O)[C@H](C)[C@H]2N(CCCCn3cnc(-c4cccnc4)c3)C(=O)O[C@]12C`: the Potency result is “inactive”.
In the case of `CCCn1c(=O)[nH]c(=O)c2[nH]cnc21`, the Potency entry was “inactive”.
As for `N[C@H](CO)C(=O)O`, the entry is “inactive”; as for `CCCCCCCCCCCCCCCC(=O)OC[C@H](COP(=O)([O-])OCC[N+](C)(C)C)OC(=O)CCCCCCCCCCCCCCC`, “inactive”.
As for `CC(C)c1ncc([N+](=O)[O-])n1C`, the entry is “inactive”.
As for `C=CC[N+]1([C@H]2C[C@H]3[C@@H]4CC[C@H]5C[C@H](O)[C@@H](N6CCOCC6)C[C@]5(C)[C@H]4CC[C@]3(C)[C@H]2OC(C)=O)CCCC1`, the Potency result was “inactive”.
For `O=c1[nH]c(=O)n([C@H]2C[C@H](O)[C@@H](CO)O2)cc1/C=C/Br` the value was “inactive”.
For `O=S(=O)(O)O` the value was “inactive”.
For `O=C(O)c1cc(O)c2c(c1)[C@H]([C@H]1c3cc(C(=O)O)cc(O)c3C(=O)c3c(O[C@@H]4O[C@H](CO)[C@@H](O)[C@H](O)[C@H]4O)cccc31)c1cccc(O[C@@H]3O[C@H](CO)[C@@H](O)[C@H](O)[C@H]3O)c1C2=O` the value was “inactive”; for `C(=C\c1ccncc1)/c1ccccc1`, “inactive”; for `NC(N)=NCc1cccc(I)c1`, “inactive”.
With `C[C@@H]1O[C@@H](OC[C@H]2O[C@@H](Oc3c(-c4ccc(OCCO)c(OCCO)c4)oc4cc(OCCO)cc(O)c4c3=O)[C@H](O)[C@@H](O)[C@@H]2O)[C@H](O)[C@H](O)[C@H]1O`, the Potency result is “inactive”.
In the case of `C=C1[C@H](CO)[C@@H](O)C[C@@H]1n1cnc2c(=O)[nH]c(N)nc21`, the Potency result was “inactive”.
For `Cc1cc(=O)c(C(=O)N[C@@H](C(=O)N[C@@H]2C(=O)N3C(C(=O)O)=C(CSc4nnnn4C)CS[C@H]23)c2ccc(O)cc2)c[nH]1` the value was “inactive”; for `Cc1ncc(C[n+]2csc(CCOP(=O)(O)O)c2C)c(N)n1`, “inactive”; for `Cc1cc(C(=O)NCCc2ccc(S(=O)(=O)NC(=O)NN3CCCCCC3)cc2)no1`, “inactive”.
